This note sets out measurements from PubChem BioAssay.

A number with no mark means an inactive call. Unless noted, no rule for the calls is given here.
Also: test concentration not given here.

The target of one test is Dihydroorotate dehydrogenase (quinone), mitochondrial (Plasmodium falciparum (isolate 3D7)) (UniProt Q08210). The test can be described thus: inhibition of P. falciparum DHODH – biochemical, C-terminal His tag, absorbance 600 nm, primary screen (AID 1175).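 Also: recombinant parasite enzyme with a five histidine tag at its C terminus.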 As to conditions: PfDHODH enzyme, DCIP absorbance 600 nm; higher = more signal, called active from +8 up or from −8 down.
Dihydroorotate dehydrogenase (quinone), mitochondrial (Plasmodium falciparum (isolate 3D7)), sequence (Q08210 whole entry, looked up): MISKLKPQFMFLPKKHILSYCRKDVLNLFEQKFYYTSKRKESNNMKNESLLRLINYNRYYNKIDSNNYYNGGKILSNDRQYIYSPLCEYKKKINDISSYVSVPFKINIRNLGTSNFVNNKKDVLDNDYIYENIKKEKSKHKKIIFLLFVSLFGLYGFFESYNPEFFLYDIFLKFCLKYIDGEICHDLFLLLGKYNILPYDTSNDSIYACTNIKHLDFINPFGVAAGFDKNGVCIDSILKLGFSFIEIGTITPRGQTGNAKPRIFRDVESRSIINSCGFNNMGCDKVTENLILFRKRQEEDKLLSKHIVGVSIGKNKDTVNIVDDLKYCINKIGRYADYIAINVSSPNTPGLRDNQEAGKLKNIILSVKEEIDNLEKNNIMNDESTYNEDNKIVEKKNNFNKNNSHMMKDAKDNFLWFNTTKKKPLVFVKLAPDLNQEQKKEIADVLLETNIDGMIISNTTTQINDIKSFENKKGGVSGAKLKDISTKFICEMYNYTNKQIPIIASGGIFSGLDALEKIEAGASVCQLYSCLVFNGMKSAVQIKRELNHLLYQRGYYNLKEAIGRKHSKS
As to `CCOC(=O)[C@H](CC(C)C)NC(=O)CCC1CC(OC(=O)NCc2ccc3c(c2)OCO3)CC2(CCCC(COC(=O)NCCOc3ccccc3)O2)O1` (some centres undefined), the composite z-score was 0.0657.

As for `O=C1C2=CC[C@H]3C(=O)N(c4ccc(F)cc4F)C(=O)[C@H]3[C@H]2[C@H](O)[C@@H]2O[C@H]12`, the composite z-score is -0.166.

As for `CC(=O)OC[C@H]1O[C@H](C#CCCc2ccccc2)C=C[C@@H]1OC(C)=O`, the composite z-score is -0.419.

On to `CC(C)=NOC(C)CN1CCCc2nc(C)c(C)cc21` (centres undefined), for which the composite z-score is 0.787.

With `COC(=O)[C@H](C)NC(=O)CCC1CC(OC(=O)NCc2cccc3ccccc23)CC2(CCCC(COC(=O)NCCOc3ccccc3)O2)O1` (some centres undefined), the composite z-score is -0.989.

With `C[C@@H]1CC[C@@H](C(=O)O)N[C@H]1c1cccc(N2CCOCC2)c1`, the composite z-score is 0.18.

For the compound `COC(=O)[C@@H]1CC[C@H](C)[C@@H](c2ccc(Br)cc2)N1C[C@H](O)CN=[N+]=[N-]`, the composite z-score is 0.294.

Consider `CCOC(=O)[C@H](Cc1ccccc1)NC(=O)CCC1CC(OC(=O)NCCc2ccc(F)cc2)CC2(CCCC(COC(=O)NCc3cccc(C(F)(F)F)c3)O2)O1` (some centres undefined), for which the composite z-score is -0.276.

`COc1cccc([C@H]2Oc3ccc(OC)cc3C(=NOCC[C@@H]3C=C[C@H](OC(C)=O)[C@@H](COC(C)=O)O3)[C@@H]2O)c1`: the composite z-score is 0.472.

Regarding `CC(=O)OC[C@H]1O[C@H](CC=NO[C@@H](C)c2cc(-c3c(C)cc(C)cc3C)no2)C=C[C@@H]1OC(C)=O`, the composite z-score was 0.272.

As to `CCOC(=O)NN=C1C[C@@H](O)[C@@H](O)[C@@H]2[C@@H]3C(=O)N(c4ccc(F)cc4F)C(=O)[C@@H]3CC[C@H]12`, the composite z-score was -2.51.

`O=C1[C@H]2[C@H]3[C@H](O)[C@H](O)CC(=NO[C@@H]4O[C@H](CO)[C@@H](O)[C@H](O)[C@H]4O)[C@H]3CC[C@H]2C(=O)N1C[C@@H]1CCCO1`: the composite z-score is -0.595.

In the case of `CCOC(=O)[C@H](Cc1ccccc1)NC(=O)CCC1CC(OC(=O)NCCc2ccc(F)cc2)CC2(CCCC(COC(=O)NCCC(C)C)O2)O1` (some centres undefined), the composite z-score was 0.0106.

For `CO[C@H]1COC(=O)[C@H](C)COC(=O)[C@@H](OCc2ccccc2)C=C[C@@H]1C`, the composite z-score was 0.175.

As for `O=C1[C@H]2[C@H]3[C@H](O)[C@H](O)CC(=NOC[C@@H](O)COCc4ccco4)[C@@H]3CC[C@H]2C(=O)N1Cc1ccccc1`, the composite z-score was -0.137.

For `CC(C)=CCCC(C)=CCON=C1C[C@@H](O)[C@@H](O)[C@@H]2[C@@H]3C(=O)N(Cc4ccc5c(c4)OCO5)C(=O)[C@@H]3CC[C@H]12`, the composite z-score was -0.108.

As to `COC(=O)[C@H](C)NC(=O)CC=C[C@@H](C)[C@@H]1C=C[C@H](O)[C@@H](CO)O1`, the composite z-score was -0.0763.

With `COc1ccc(COC(=O)NN=C2C[C@@H](O)[C@@H](O)[C@@H]3[C@@H]4C(=O)N(C[C@@H]5CCCO5)C(=O)[C@@H]4CC[C@@H]23)cc1`, the composite z-score was -0.367.

Tested on in another test: not listed separately
In words: inhibition of PAO1 biofilm formation – strain PAO1, LB-PBS medium, absorbance 600 nm, primary screen (AID 1176). The settings on record: P. aeruginosa PAO1 growth/biofilm, A600, 12 h; higher = more signal.
In the case of `COC(=O)[C@H](C)NC(=O)CCC1CC(OC(=O)NCc2cccc3ccccc23)CC2(CCCC(COC(=O)NCc3ccccc3)O2)O1` (some centres undefined), the z-score was -0.376.

For the compound `O=C1CCCC=C1C(O)C1CCCCC1` (centres undefined), the z-score is -0.458.

In the case of `COc1ccc(COC(=O)NN=C2C[C@@H](O)[C@@H](O)[C@@H]3[C@@H]4C(=O)N(Cc5ccccc5)C(=O)[C@@H]4CC[C@@H]23)cc1`, the z-score was 0.0335.

For `CO[C@H]1COC(=O)CC=C[C@H](C)[C@H](OC)COC(=O)[C@@H](C)NC(=O)CC=C[C@@H]1C`, the z-score was -0.467.

As for `CC(C)CON=C1[C@H]2CCn3c(=O)n(C)c(=O)n3[C@H]2[C@H](O)[C@@H]2O[C@H]12`, the z-score was -0.425.

For the compound `CCOC(=O)CCN1C(=O)[C@H]2[C@H]3[C@H](O)[C@H](O)CC(=NOCC=C(C)CCC=C(C)C)[C@@H]3CC[C@H]2C1=O`, the z-score was 0.176.

Regarding `CC[C@@H](c1ccccc1)n1c(=O)n2n(c1=O)[C@H]1[C@H](O)[C@@H]3O[C@@H]3C(=NOCc3ccccc3)[C@H]1CC2`, the z-score was -0.0819.

Consider `CC(CCN1CCCc2nc(C)c(C)cc21)=NO[C@@H](C)c1cn([C@H](CO)Cc2ccccc2)nn1`, for which the z-score is -0.725.

For the compound `COC(=O)[C@H](C)NC(=O)CCC1CC(OC(=O)NCCc2ccc(F)cc2)CC2(CCCC(COC(=O)NCC3CCCCC3)O2)O1` (some centres undefined), the z-score was -0.919.

Consider `CCOC(=O)[C@H](Cc1ccccc1)NC(=O)CCC1CC(OC(=O)NCc2ccc3c(c2)OCO3)CC2(CCCC(COC(=O)NCCCN3CCCC3=O)O2)O1` (some centres undefined), for which the z-score was -0.801.

Take `CC(CCC(=O)OC[C@H]1O[C@H](C#Cc2ccccc2)C=C[C@@H]1Oc1ccc(C)cc1)=NOC[C@@H](C)[C@H](OCc1ccccc1)C(C)C`: the z-score was -0.503.

With `CCN1C(=O)[C@H]2[C@H]3[C@H](O)[C@H](O)CC(=NOC[C@@H](O)[C@H]4O[C@@H]5OC(C)(C)O[C@@H]5[C@H]4O)[C@@H]3CC[C@H]2C1=O`, the z-score was -0.795.

Take `CC(C)CON=C1C[C@@H](O)[C@@H](O)[C@@H]2[C@@H]3C(=O)N(Cc4ccc5c(c4)OCO5)C(=O)[C@@H]3CC[C@@H]12`: the z-score is -0.249.

Consider `C=CC[C@@H]1C=C[C@H](ON=C2C[C@@H](O)[C@@H](O)[C@@H]3[C@@H]4C(=O)N(CC)C(=O)[C@@H]4CC[C@@H]23)[C@@H](CO)O1`, for which the z-score is -0.0781.

For the compound `CO[C@H]1COC(=O)CCC[C@H](C)[C@H](OC)COC(=O)CC=C[C@@H]1C`, the z-score is -0.692.

On to `COc1ccc2c(c1)O[C@@H](c1cccc(C(F)(F)F)c1)[C@H](O)C2=O`, for which the z-score was 0.699.

With `CC(CCN1CCCc2nc(C)c(C)cc21)=NOC[C@@H](O)COCc1ccco1`, the z-score was 1.24.

For the compound `CCN1C(=O)[C@H]2[C@H]3[C@H](O)[C@H](O)CC(=NO[C@@H]4O[C@H](CO)[C@@H](O)[C@H](O)[C@H]4O)[C@H]3CC[C@H]2C1=O`, the z-score was 0.519.

Take `CCOC(=O)[C@H](CC(C)C)NC(=O)CCC1CC(OC(=O)NCc2ccc3c(c2)OCO3)CC2(CCCC(COC(=O)NCCOc3ccccc3)O2)O1` (some centres undefined): the z-score was -0.564.

In the case of `O=C1C2=CC[C@H]3C(=O)N(c4ccc(F)cc4F)C(=O)[C@H]3[C@H]2[C@H](O)[C@@H]2O[C@H]12`, the z-score is -0.307.

`CC(=O)OC[C@H]1O[C@H](C#CCCc2ccccc2)C=C[C@@H]1OC(C)=O`: the z-score was -0.0691.

Regarding `CC(C)=NOC(C)CN1CCCc2nc(C)c(C)cc21` (centres undefined), the z-score is 0.854.

On to `COC(=O)[C@H](C)NC(=O)CCC1CC(OC(=O)NCc2cccc3ccccc23)CC2(CCCC(COC(=O)NCCOc3ccccc3)O2)O1` (some centres undefined), for which the z-score was -0.458.

Take `C[C@@H]1CC[C@@H](C(=O)O)N[C@H]1c1cccc(N2CCOCC2)c1`: the z-score was 0.143.

Regarding `COC(=O)[C@@H]1CC[C@H](C)[C@@H](c2ccc(Br)cc2)N1C[C@H](O)CN=[N+]=[N-]`, the z-score is 1.09.

On to `CCOC(=O)[C@H](Cc1ccccc1)NC(=O)CCC1CC(OC(=O)NCCc2ccc(F)cc2)CC2(CCCC(COC(=O)NCc3cccc(C(F)(F)F)c3)O2)O1` (some centres undefined), for which the z-score was 0.544.

In the case of `COc1cccc([C@H]2Oc3ccc(OC)cc3C(=NOCC[C@@H]3C=C[C@H](OC(C)=O)[C@@H](COC(C)=O)O3)[C@@H]2O)c1`, the z-score was 0.0767.

As for `CC(=O)OC[C@H]1O[C@H](CC=NO[C@@H](C)c2cc(-c3c(C)cc(C)cc3C)no2)C=C[C@@H]1OC(C)=O`, the z-score was -1.17.

Regarding `CCOC(=O)NN=C1C[C@@H](O)[C@@H](O)[C@@H]2[C@@H]3C(=O)N(c4ccc(F)cc4F)C(=O)[C@@H]3CC[C@H]12`, the z-score was 0.614.

With `O=C1[C@H]2[C@H]3[C@H](O)[C@H](O)CC(=NO[C@@H]4O[C@H](CO)[C@@H](O)[C@H](O)[C@H]4O)[C@H]3CC[C@H]2C(=O)N1C[C@@H]1CCCO1`, the z-score is -0.355.

Regarding `CCOC(=O)[C@H](Cc1ccccc1)NC(=O)CCC1CC(OC(=O)NCCc2ccc(F)cc2)CC2(CCCC(COC(=O)NCCC(C)C)O2)O1` (some centres undefined), the z-score was 0.0737.

On to `CO[C@H]1COC(=O)[C@H](C)COC(=O)[C@@H](OCc2ccccc2)C=C[C@@H]1C`, for which the z-score was -0.355.

Consider `O=C1[C@H]2[C@H]3[C@H](O)[C@H](O)CC(=NOC[C@@H](O)COCc4ccco4)[C@@H]3CC[C@H]2C(=O)N1Cc1ccccc1`, for which the z-score is -1.01.

For `CC(C)=CCCC(C)=CCON=C1C[C@@H](O)[C@@H](O)[C@@H]2[C@@H]3C(=O)N(Cc4ccc5c(c4)OCO5)C(=O)[C@@H]3CC[C@H]12`, the z-score is 0.437.

Consider `COC(=O)[C@H](C)NC(=O)CC=C[C@@H](C)[C@@H]1C=C[C@H](O)[C@@H](CO)O1`, for which the z-score was 0.25.

Turning to `COc1ccc(COC(=O)NN=C2C[C@@H](O)[C@@H](O)[C@@H]3[C@@H]4C(=O)N(C[C@@H]5CCCO5)C(=O)[C@@H]4CC[C@@H]23)cc1`, the z-score was 0.328.
